In assay [1] the test system is TRPC4 beta (transient receptor potential cation channel C4), mouse. As to the kind of experiment: TRPC4 cation channel opening, retest – cell-based, Fluo4 calcium, HEK293 TRPC4beta/mu-opioid, duplicates, 10 µM, confirmation (AID 2426;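 active = fluorescence ratio normalized to control raised more than 50% in primary screen plus both repeat runs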). The following applies: Fluo4 calcium fluorescence, at 10 µM; hits give high values.
Assay [2] concerns transient receptor potential cation channel C4 beta (TRPC4), mouse. As to the kind of experiment: TRPC4 cation channel opening, second retest – cell-based, second round, Fluo4, HEK293 TRPC4beta/mu-opioid, 1 µM, confirmation (AID 2461;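 active = primary screen active and over 50% activation in each of two duplicate runs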). Conditions: Fluo4 calcium fluorescence, at 1 µM; hits give high values.
In assay [3] the test system is TRPC4 (transient receptor potential cation channel C4 beta), mouse. As to the kind of experiment: potentiation of DAMGO EC20 TRPC4 response – cell-based, second round, Fluo-4, HEK293 TRPC4beta/mu-opioid, 1 µM, confirmation (AID 2554). The following applies: DAMGO EC20, Fluo-4 calcium flux, at 1 µM; hits give high values.
Assay [4] deals with TRPC4 beta (transient receptor potential cation channel C4), mouse. As to the kind of experiment: potentiation of DAMGO EC20 TRPC4 response – cell-based, Fluo-4, HEK293 TRPC4beta/mu-opioid, confirmation (AID 2555;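 active = primary screen hit whose calcium fluorescence ratio, in both repeats, exceeds the weak agonist control mean by 3 SD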). The following applies: DAMGO EC20, Fluo-4 calcium flux, at 10 µM; hits give high values. (In general: Calcium assays in cells follow changes in intracellular calcium, usually with a dye or a luminescent sensor.)

Assay [5] concerns the target Short transient receptor potential channel 4 (Mus musculus) (UniProt Q9QUQ5). As to the kind of experiment: blockers of DAMGO-evoked TRPC4 calcium flux – cell-based, Fluo4, HEK293 TRPC4beta/mu-opioid, confirmation (AID 2636;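 active = calcium signal cut by more than 3 SD below the full-agonist control yet still positive, in both repeats and the earlier primary screen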). The following applies: at 10 µM; hits give high values.
Assay [6] shares this target. As to the kind of experiment: blockers of DAMGO-evoked TRPC4 calcium flux – cell-based, second round, Fluo4, HEK293 TRPC4beta/mu-opioid, 1 µM, confirmation (AID 2637;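 active = calcium signal ratio cut to more than 3 SD under the fully stimulated control mean yet still positive, in both repeats and the primary screen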). The following applies: at 1 µM; hits give high values.
For assay [7] the target is unchanged. In words: calcium entry via TRPC4 opening agents – cell-based, HEK293 TRPC4/mu-opioid, Fluo-4 calcium, dose response (AID 434937;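 active = primary screen activator hit with a dose response curve and TRPC4 channel activation at any tested dose; inactive = no activation, no dose response, or not a primary hit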).
Assay [8] shares this target. As to the kind of experiment: potentiation of DAMGO-evoked TRPC4 calcium signal – cell-based, HEK293 TRPC4/mu-opioid, Fluo-4 calcium, EC20 DAMGO, dose response (AID 434941;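 active = earlier screen potentiator hit that boosts the TRPC4 ion channel at some dose, with a dose response; inactive = no potentiation, no dose response, or not a prior hit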;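 also: calcium entry triggered by an EC20 dose of DAMGO at the co-expressed mu-opioid receptor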).
For assay [9] the target is unchanged. As to the kind of experiment: block of DAMGO-driven TRPC4 calcium entry – cell-based, HEK293 TRPC4/mu-opioid, Fluo-4 calcium, dose response (AID 434942;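 active = primary screen inhibitor hit that blocks the TRPC4 channel at some tested dose, yielding a dose curve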).
The target of assay [10] is Short transient receptor potential channel 6 (Mus musculus) (UniProt Q61143). As to the kind of experiment: TRPC6 blockade by TRPC4 inhibitor hits – cell-based, HEK293, membrane potential dye, duplicate, selectivity assay for TRPC4 inhibitor project, confirmation (AID 434948;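 active = active in primary screen and both duplicates, each dropping signal beyond three positive-control SD with fluorescence still positive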). The following applies: HEK293 TRPC6, membrane potential dye fluorescence, at 10 µM, stimulated with maximal-effect acetylcholine; hits give high values.

For assay [11] the target is unchanged. In words: TRPC6 opening by TRPC4 activator hits – cell-based, HEK293, membrane potential dye, duplicate, selectivity assay for TRPC4 activator project, confirmation (AID 434950;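 active = membrane potential signal rise above negative control mean plus 3 SD in both duplicates, also active in the earlier TRPC4 screen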). Conditions: HEK293 TRPC6, membrane potential fluorescence, at 10 µM; activation: hits give high values; outcome: activation.
Assay [12] has the same target. As to the kind of experiment: positive modulators of mouse TRPC6 channel – HEK293 cells, membrane potential dye, duplicate, selectivity assay for TRPC4 potentiator project, confirmation (AID 434952;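 active = compound raising the membrane signal above positive-control mean plus 3 SD in both repeats, and a primary screen hit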). Conditions: HEK293 TRPC6, membrane potential dye fluorescence, at 10 µM, maximal acetylcholine added after compound; hits give high values.
For assay [13], the target named is Short transient receptor potential channel 4 (Mus musculus) (UniProt Q9QUQ5). As to the kind of experiment: calcium flux activators in TRPC4/5HT1a cells, counter-screen for TRPC4 activator project, cell-based, second counter screen, HEK293 TRPC4/5HT1a, Fluo-4 (AID 434977;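 active = calcium signal rise above buffer-control mean plus 5 SD in both duplicates, and also a hit in the primary screen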). Conditions: Fluo-4 calcium flux, at 10 µM; hits give high values.
The nature of assay [14]: serotonin-gated TRPC4 signal block – cell-based, second counter screen, HEK293 TRPC4/5HT1a, Fluo-4, counter-screen for TRPC4 inhibitor project, confirmation (AID 434978;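 active = primary screen active whose calcium signal fell more than 3 SD beyond the full-serotonin control mean in both duplicate plates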;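 as to outcome: serotonin given first at submaximal then at maximal dose after compound preincubation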). Conditions: Fluo-4 calcium flux, at 10 µM, serotonin added to trigger calcium flux; hits give high values. In general terms: A counterscreen serves to expose hits that act by an unwanted route or on another target.

Assay [15] concerns TRPC4 (mouse), co-expressed with 5HT1a in HEK293. In words: enhancement of serotonin-evoked TRPC4 response – cell-based, second counter screen, HEK293 TRPC4/5HT1a, Fluo-4, counter-screen for TRPC4 potentiator project, confirmation (AID 434979;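 active = signal rise over 3 SD above mean of control wells given weak agonist, in both repeats and first screen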). The following applies: Fluo-4 calcium flux, at 10 µM, serotonin added at its EC20 dose; hits give high values.
Assay [16] can be described thus: nonspecific calcium rise without TRPC4 – cell-based, HEK293 mu-opioid receptor line, counter-screen for TRPC4 activator project, confirmation (AID 449723;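 active = hit in primary screen, with calcium signal over 5 SD above buffer well mean in both duplicates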;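 also: counter screen cells carry the mu-opioid receptor alone and lack TRPC4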). Conditions: HEK293 mu-opioid cells, Fluo-4 calcium fluorescence, at 10 µM; hits give high values.
A short description of assay [17]: nonspecific potentiation of DAMGO calcium response – cell-based, HEK293 mu-opioid receptor line, counter-screen for TRPC4 allosteric potentiator project, confirmation (AID 449724;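 active = calcium signal rise more than 3 SD above the low-dose agonist control mean, in both duplicate plates and the primary screen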;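 also: HEK293 cells carrying mu-opioid receptor only with no TRPC4 channel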). The following applies: HEK293 mu-opioid receptor cells, Fluo-4 calcium flux, at 10 µM, compound added before EC20 DAMGO stimulus; hits give high values.

The structures appear in SMILES notation. For some assays here: Entries with a potency or affinity are not part of this list. Calls of active or inactive are those of the source.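 The calls were made as follows, unless noted: active = primary screen hit whose fluorescence ratio, in both repeats, exceeds the weak agonist control mean by 3 SD; inactive = the rest.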

Chain of Short transient receptor potential channel 4 (Mus musculus) (Q9QUQ5 whole entry, looked up): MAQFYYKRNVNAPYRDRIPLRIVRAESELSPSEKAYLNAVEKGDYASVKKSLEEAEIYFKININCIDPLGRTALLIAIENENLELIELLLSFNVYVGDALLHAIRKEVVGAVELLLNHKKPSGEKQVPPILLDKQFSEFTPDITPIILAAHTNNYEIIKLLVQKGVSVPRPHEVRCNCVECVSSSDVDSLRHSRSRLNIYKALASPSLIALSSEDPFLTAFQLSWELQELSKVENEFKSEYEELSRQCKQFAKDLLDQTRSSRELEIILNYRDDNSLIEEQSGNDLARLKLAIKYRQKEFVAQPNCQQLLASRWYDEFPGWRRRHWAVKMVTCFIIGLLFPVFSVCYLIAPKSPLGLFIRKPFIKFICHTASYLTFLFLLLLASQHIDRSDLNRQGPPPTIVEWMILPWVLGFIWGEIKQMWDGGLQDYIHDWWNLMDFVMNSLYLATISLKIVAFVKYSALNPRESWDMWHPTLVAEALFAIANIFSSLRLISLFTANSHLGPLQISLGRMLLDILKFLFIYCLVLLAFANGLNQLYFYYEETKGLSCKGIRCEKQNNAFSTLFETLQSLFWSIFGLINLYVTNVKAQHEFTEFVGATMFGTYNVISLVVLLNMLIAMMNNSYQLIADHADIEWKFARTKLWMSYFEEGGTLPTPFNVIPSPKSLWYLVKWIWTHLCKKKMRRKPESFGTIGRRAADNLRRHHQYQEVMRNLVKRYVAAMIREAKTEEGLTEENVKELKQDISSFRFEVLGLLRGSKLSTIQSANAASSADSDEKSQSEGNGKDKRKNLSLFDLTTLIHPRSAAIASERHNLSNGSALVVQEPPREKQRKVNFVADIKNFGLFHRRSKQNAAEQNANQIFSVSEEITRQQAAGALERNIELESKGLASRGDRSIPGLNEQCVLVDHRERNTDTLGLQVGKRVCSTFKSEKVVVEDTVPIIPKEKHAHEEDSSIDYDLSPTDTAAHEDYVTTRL
Chain of Short transient receptor potential channel 6 (Mus musculus) (Q61143 whole entry, looked up): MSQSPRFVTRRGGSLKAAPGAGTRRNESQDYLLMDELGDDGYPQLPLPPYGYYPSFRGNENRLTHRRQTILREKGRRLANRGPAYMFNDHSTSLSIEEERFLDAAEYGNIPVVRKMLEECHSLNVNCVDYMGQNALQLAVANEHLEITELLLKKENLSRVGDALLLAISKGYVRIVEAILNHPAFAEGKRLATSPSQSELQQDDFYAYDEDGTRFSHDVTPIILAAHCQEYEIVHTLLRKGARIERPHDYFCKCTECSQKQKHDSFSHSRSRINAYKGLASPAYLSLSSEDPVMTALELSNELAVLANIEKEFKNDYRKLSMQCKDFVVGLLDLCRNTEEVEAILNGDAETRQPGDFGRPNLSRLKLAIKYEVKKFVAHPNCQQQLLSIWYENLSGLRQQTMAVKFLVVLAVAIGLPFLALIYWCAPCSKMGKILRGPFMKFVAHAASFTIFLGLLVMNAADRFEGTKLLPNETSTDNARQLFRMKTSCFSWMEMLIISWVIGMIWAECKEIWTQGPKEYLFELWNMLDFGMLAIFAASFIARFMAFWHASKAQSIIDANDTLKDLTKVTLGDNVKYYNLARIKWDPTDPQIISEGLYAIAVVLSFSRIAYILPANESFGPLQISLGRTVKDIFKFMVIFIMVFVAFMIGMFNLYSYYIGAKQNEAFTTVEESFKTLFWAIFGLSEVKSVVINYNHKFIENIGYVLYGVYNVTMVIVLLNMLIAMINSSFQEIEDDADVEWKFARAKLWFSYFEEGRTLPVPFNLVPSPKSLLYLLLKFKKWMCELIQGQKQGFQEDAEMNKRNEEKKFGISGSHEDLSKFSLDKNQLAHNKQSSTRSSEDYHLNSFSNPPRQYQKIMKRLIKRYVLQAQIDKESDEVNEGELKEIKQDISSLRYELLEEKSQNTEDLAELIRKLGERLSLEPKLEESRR

On to `CCCCN(C(=O)c1cccc2c(=O)c(C)c(-c3ccccc3)oc12)c1ccccc1`, for which the result in assay [1], in assay [2], in assay [3], in assay [5], in assay [6] and in [7] was inactive. The outcome in [8], in assay [9], in [10], in assay [11], in assay [12] and in assay [13] was inactive. For the same molecule, the outcome in assay [14], in assay [16] and in assay [17] was inactive. The potentiation in assay [4] is 15% (active); in assay [15], 12.4% (active).

Turning to `COc1ccc2c(c1)c1ncn(CCN3CCCC3)c(=O)c1n2C`, the outcome in assay [1], in assay [2], in assay [4], in [5], in assay [6] and in assay [7] was inactive. The result in [8], in [9], in assay [10], in assay [11], in [12] and in assay [13] was inactive. Moreover, the outcome in assay [14], in [16] and in [17] was inactive. Moreover, the potentiation is 13% (active) in assay [3] and 12.8% (active) in assay [15].

As to `CCOc1cc(O)c(-c2[nH]ncc2-c2nc(C)cs2)cc1CC`, the result in assay [1], in assay [2], in assay [3], in [5], in [6] and in assay [7] was inactive. In addition, the result in assay [8], in assay [9], in assay [10], in assay [11], in assay [12] and in assay [13] was inactive. The result in assay [14], in assay [16] and in assay [17] was inactive. In addition, the potentiation in [4] is 21% (active); in assay [15] it was 20% (active).

As for `O=C(CCN1CCN(Cc2ccccc2)CC1)Nc1cccc(Br)c1`, the outcome in [1], in [2], in assay [4], in [5], in [6] and in [7] was inactive. Further, the result in [8], in [9], in assay [10], in assay [11], in [12] and in assay [13] was inactive. Also, the outcome in [14], in [15], in [16] and in assay [17] was inactive. Further, in assay [3], the potentiation is 21% (active).

For `Cc1ccc(C(=O)c2no[n+]([O-])c2C(=O)c2ccc(C)cc2)cc1`, the outcome in [1], in assay [2], in assay [5], in assay [6], in assay [7] and in [8] was inactive. For the same molecule, the outcome in assay [9], in assay [10], in assay [11], in assay [12], in assay [13] and in assay [14] was inactive. In addition, the outcome in [16] and in assay [17] was inactive. For the same molecule, the potentiation in assay [3] is 23% (active); in assay [4] it was 89% (active); in assay [15], 59.9% (active).

Consider `O=S(=O)(Cc1ccccc1)N1CCC(c2nc(-c3cccs3)no2)CC1`, for which the result in assay [1], in [2], in [3], in [5], in assay [6] and in assay [7] was inactive. The result in [8], in assay [9], in assay [10], in [11], in [12] and in assay [13] was inactive. The result in [14], in assay [16] and in assay [17] was inactive. Further, the potentiation was 13% (active) in assay [4] and 11.4% (active) in assay [15].

Regarding `Cc1cccc(OCCn2c(=O)sc3ccccc32)c1`, the outcome in assay [1], in assay [2], in [3], in assay [4], in assay [5] and in assay [6] was inactive. The result in assay [7], in [8], in [9], in assay [10], in assay [11] and in [12] was inactive. Also, the result in assay [13], in assay [14], in [15], in assay [16] and in assay [17] was inactive.

`Cc1cc(Nc2ccc3c(c2)OCCO3)c2ccccc2n1`: the outcome in assay [1], in [2], in [3], in assay [4], in [5] and in [6] was inactive. In addition, the outcome in assay [7], in assay [8], in assay [9], in assay [10], in [11] and in assay [12] was inactive. Moreover, the outcome in [13], in assay [14], in assay [15], in [16] and in assay [17] was inactive.

Take `CCCC(=O)N/C(N)=N/c1nc(C)c2ccccc2n1`: the result in [1], in assay [2], in assay [4], in [5], in assay [6] and in assay [7] was inactive. Besides, the result in assay [8], in [9], in [10], in assay [11], in [12] and in assay [13] was inactive. Further, the result in assay [14], in assay [16] and in assay [17] was inactive. Further, the potentiation in [3] was 9% (active); in assay [15], 10% (active).

In the case of `CC(=NCCN1CCN(C(C)=C2C(=O)c3ccccc3C2=O)CC1)C1=C(O)CC(C)(C)CC1=O`, the outcome in assay [1], in assay [2], in [3], in [4], in assay [5] and in assay [6] was inactive. Further, the outcome in [7], in [8], in assay [9], in assay [10], in [11] and in [12] was inactive. Moreover, the outcome in assay [13], in [14], in [15], in assay [16] and in [17] was inactive.

On to `Oc1ccc(-c2[nH]ncc2-c2ccc(Br)cc2)c(O)c1`, for which the outcome in assay [1], in assay [2], in assay [3], in [4], in [5] and in [6] was inactive. Also, the outcome in assay [7], in assay [8], in [9], in [10], in assay [11] and in assay [12] was inactive. Also, the result in [13], in [14], in [15], in [16] and in assay [17] was inactive.

Broadly, the inhibition is the relative decrease from the control value, in per cent. On to `CN(CC(=O)Nc1ccc(F)cc1)C(=O)COC(=O)C1CCN(c2ccc(C(F)(F)F)cn2)CC1`, for which the result in assay [1], in assay [2], in assay [3], in [4], in assay [6] and in [7] was inactive. Also, the result in [8], in assay [9], in assay [10], in [11], in assay [12] and in assay [13] was inactive. Besides, the outcome in assay [15], in assay [16] and in assay [17] was inactive. Further, the inhibition in [5] was 70% (active); in [14], 36.3% (active).

For the molecule `CN1CCN(CCCNC(=O)CN2C(=O)COc3ccccc32)CC1`, the outcome in assay [1], in assay [2], in assay [3], in assay [4], in assay [6] and in [7] was inactive. Besides, the outcome in assay [8], in [9], in assay [10], in assay [11], in [12] and in assay [13] was inactive. Also, the result in [14], in [15], in assay [16] and in [17] was inactive. Moreover, the inhibition in assay [5] was 77% (active).

These data come from PubChem BioAssay.
